Data on 36 compounds can be found in PubChem BioAssay (NCATS).

Each structure is given as a SMILES string. Inconclusive results are not listed. A call without a number means that no potency is given here. Active and inactive are the calls of the source. The call rests on the fitted dose curve; in most records, active means well fitted inhibition curve with a large enough effect; inconclusive means small, poorly fitted or top-dose-only effect; inactive means flat fitted curve, though single readings scatter.

Calcium and integrin-binding protein 1 (Homo sapiens), sequence (Q99828 whole entry, looked up): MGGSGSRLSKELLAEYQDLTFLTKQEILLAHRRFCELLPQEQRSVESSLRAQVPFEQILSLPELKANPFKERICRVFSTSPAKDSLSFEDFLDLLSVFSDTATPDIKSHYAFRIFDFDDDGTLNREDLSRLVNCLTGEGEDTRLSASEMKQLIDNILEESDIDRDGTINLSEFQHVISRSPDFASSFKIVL

The experiment has as its target Calcium and integrin-binding protein 1 (Homo sapiens) (UniProt Q99828). The experiment is described as follows: Primary qHTS for Identification of Calcium Integrin Binding Protein 1 (CIB1) Competitor (AID 1508620). Further: top concentration of the series differs between compounds. The note with it: CIB1-GST / FITC-alphaIIb peptide fluorescence polarization; series mostly up to 114 µM. A digest of the protocol:
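Fluorescence polarization competition: GST-tagged CIB1 (1 uM final) preincubated with compound 15 min at room temperature, then FITC-labelled alphaIIb peptide (100 nM final) added. After 15 min at room temperature, polarization read at Ex 480/Em 540.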
With `c1ccc2sc(SN3CCOCC3)nc2c1`, the Potency result was “inactive”.

On to `Cc1c(Nc2ncccc2C(=O)O)cccc1C(F)(F)F`, for which the Potency entry is “inactive”.

In the case of `COc1ccc(-c2cc(=S)ss2)cc1`, the Potency entry is “inactive”.

On to `COC(=O)C1=C(C)NC(C)=C(C(=O)OCC(C)=O)C1c1ccccc1[N+](=O)[O-]` (stereo unspecified), for which the Potency entry was “inactive”. Take `CCOc1ccc2nc(S(N)(=O)=O)sc2c1`: the Potency result was “inactive”. On the same count and under the same terms, the result for `Cc1cc(O)c2ccccc2c1O` reads “inactive”; that for `O=C(O)c1ccccc1Nc1cccc(C(F)(F)F)c1`, “inactive”; that for `COC(=O)c1nc(Cl)c(Cl)nc1N`, “inactive”.

For `CCCCCCOc1ccccc1C(N)=O`, the Potency entry is “inactive”. On the same count and under the same terms, for `Clc1ccccc1-c1nc(-c2ccncc2)no1` the value was “inactive”. On to `Cc1c(C(=O)O)c(O)cc2c1C(=O)c1c(O)c([C@@H]3O[C@H](CO)[C@@H](O)[C@H](O)[C@H]3O)c(O)c(O)c1C2=O`, for which the Potency entry is “inactive”. On the same count and under the same terms, the result for `O=C(/C=C/c1ccccc1)NCCO` reads “inactive”. Turning to `O=C(O)Cc1cccc(-c2cc(CCCCCCc3ccc(O[C@H]4O[C@H](CO)[C@@H](O)[C@H](O)[C@@H]4O)c(-c4cccc(CC(=O)O)c4)c3)ccc2O[C@H]2O[C@H](CO)[C@@H](O)[C@H](O)[C@@H]2O)c1`, the activity change, negative = inhibition is -8.49% [at 1.07 µM] (inactive).

`O=C(Nc1ccc(C(=O)O)c(O)c1)c1ccccc1`: the Potency entry is “inactive”.

In the case of `COC(=O)Nc1nc2ccc(C(=O)C3CC3)cc2[nH]1`, the Potency entry is “inactive”. `C#CC1(O)CC[C@H]2[C@@H]3CCC4=CCCC[C@@H]4[C@H]3CC[C@@]21C` (stereo partly specified): the Potency entry was “inactive”. Same read-out and setting: the result for `CNC(=O)c1c(I)c(NC(=O)CCCCC(=O)Nc2c(I)c(C(=O)O)c(I)c(C(=O)NC)c2I)c(I)c(C(=O)O)c1I` reads “inactive”. On the same count and under the same terms, the result for `S=c1[nH]c2ccccc2s1` reads “inactive”; that for `CCCSc1ccc2nc(NC(=O)OC)[nH]c2c1`, “inactive”; that for `C/C(=N\O)c1ccc(OCC(=O)N2CCCCC2)cc1`, “inactive”. Turning to `Cc1nc2ccccc2n1Cc1ccc(Cl)cc1`, the Potency result is “inactive”. On the same count and under the same terms, the result for `Nc1nc2ccc([N+](=O)[O-])cc2s1` reads “inactive”; that for `O=C(CCN1CCN(CCO)CC1)N1c2ccccc2Sc2ccc(C(F)(F)F)cc21`, “inactive”; that for `c1ccc(CCNc2nc(-c3ccccc3)cs2)cc1`, “inactive”.

On to `CCCCCCCC/C=C/C(=O)O`, for which the Potency result is “inactive”. With `Cc1ccc(O)c(-n2nc3ccccc3n2)c1`, the Potency entry is “inactive”.

Consider `CN1CCN(c2cc3c(nn2)Oc2ccccc2N3C)CC1`, for which the Potency result is “inactive”. Still for that read-out and setting: for `C#C[C@]1(O)CC[C@H]2[C@@H]3CCc4cc(O)ccc4[C@H]3CC[C@@]21C` the value was “inactive”. On the same count and under the same terms, for `CC(C(=O)O)c1ccc(C(=O)c2cccs2)cc1` (stereo unspecified) the value was “inactive”; for `Cc1[nH]cnc1CN1CCc2c(c3ccccc3n2C)C1=O`, “inactive”; for `O=C(O)Cc1ccc(-c2ccccc2)cc1`, “inactive”.

Consider `COc1cc2c3cc1Oc1cc(ccc1O)C[C@@H]1c4c(cc(OC)c(O)c4Oc4ccc(cc4)C[C@@H]3N(C)CC2)CC[N+]1(C)C`, for which the Potency result was “inactive”.

With `CCCCC1C(=O)N(c2ccccc2)N(c2ccc(O)cc2)C1=O` (stereo unspecified), the Potency result was “inactive”. Same read-out and setting: for `CCCCCCCCCCCCCCCC(=O)OC(C)C` the value was “inactive”; for `c1ccc2sc(SSc3nc4ccccc4s3)nc2c1`, “inactive”; for `CC(C)(C)c1nnc(NS(=O)(=O)c2ccc(N)cc2)s1`, “inactive”.
